Source: PubChem (Broad Institute)
An excerpt weighted towards active compounds, which were near 0.89% of everything screened.
A1 inh = blocks A1 activity | caspase activation, % (concentration not given with the values) | MEF A1-2A-BIM cells, caspase-Glo luminescence, 3 h; percent of clofoctol signal, DMSO as zero | AID 2241 | hit rate 0.51% among 21,000;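 active means most replicate scores above 10, or exactly half above 10 with mean activity above 10; inconclusive means mean activity below 10 while half the replicates exceed 10; inactive means most replicate scores below 10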;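 further: effector caspase 3 and 7 activity cleaving a DEVD luciferin substrate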
BJeLR viab HTS = lowers viability of BJeLR cells. hit rate 0.64% among 30,000. viability loss activity score, % (no concentration beside the values). BJeLR fibroblasts viability, CellTiterGlo ATP luminescence, 48 h; HRASV12, hTERT and SV40 LT/ST transformed; in the data active means viability loss activity score above about 50%; inconclusive means no clear call, values can overlap the other calls; inactive means below about 35%;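 further: higher score means fewer live cells and less ATP luminescence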
* hit, by the source's call; ? = inconclusive; · = not tested or not shown.

SMILES	A1 inh	BJeLR viab HTS
CCCCc1c(C)c(C#N)c2[nH]c3ccccc3n2c1=O	-1	12
CCCCC[C@H](O)CC(=O)CCc1ccc(O)c(OC)c1	0	3
C[C@@H]1CN([C@@H](C)CO)C(=O)c2cc(NC(=O)Nc3cccc4ccccc34)ccc2O[C@@H]1CN(C)Cc1ccccc1	-1	-6
C=CC1(C)C=C2CCC3C(C)(C)C(O[C@@H]4O[C@@H](CO)[C@H](O)[C@H]4O)CCC3(C)C2CC1O[C@@H]1O[C@H](C)[C@H](O)[C@H](O)[C@H]1O (stereo partly drawn)	0	-7
Nc1nc(Cl)nc2c1ncn2C1C[C@@H](O)C(CO)O1 (stereo partly drawn)	1	-17
CC(=O)Nc1ccc(S(=O)(=O)N(C)C2CCCCC2)cc1	0	4
Nc1nc(N)n(-c2ccccc2)c(=Nc2ccccc2)n1	0	-1
C[C@H](CO)N1C[C@H](C)[C@H](CN(C)C(=O)Nc2ccccc2)Oc2ccc(NC(=O)C3CC3)cc2C1=O	0	1
COc1ccc(/C=C2\C(=O)C3(C)CCC2C3(C)C)cc1 (stereo not drawn)	1	-3
CC[C@]1(O)C[C@H]2CN(CCc3c([nH]c4ccccc34)[C@@](C(=O)OC)(c3cc4c(cc3OC)N(C=O)[C@H]3[C@@](O)(C(=O)OC)[C@H](OC(C)=O)[C@@]5(CC)C=CCN6CC[C@]43[C@@H]65)C2)C1	5	61*
C[C@H]1CN([C@@H](C)CO)C(=O)c2cccc(NS(=O)(=O)c3ccc(F)cc3)c2O[C@H]1CN(C)Cc1ccc(Cl)c(Cl)c1	·	-2
CCCNC(=O)c1cc2c(=O)n3cccc(C)c3nc2s1	·	-2
Cc1ccc(-c2nc(-c3ccccc3)no2)cc1	-6	10
O=C1Nc2ccccc2/C1=C/C(=O)c1ccc(Cl)cc1	65*	65*
CCC(C)CC(C)/C=C\C1OC2=C(C(=O)OC2(C)O)C(O)C1O (stereo not drawn)	8	104*
CC(C)(C)n1nc(-c2ccc(Cl)cc2)c2c(N)ncnc21	13*	7
O=C(NCc1cccnc1)/C(=C\c1cccc(Oc2ccccc2)c1)S(=O)(=O)c1ccccc1	47*	96*
COc1ccc(-n2c(SCC(=O)c3ccc(Cl)cc3)nc3ccccc3c2=O)cc1	8	2
CC(=O)OCC(=O)Nc1cccc(C)c1	-2	5
C[C@@H]1CN([C@H](C)CO)C(=O)c2cc(NC(=O)C3CC3)ccc2O[C@@H]1CN(C)Cc1ccc(C(=O)O)cc1	0	4
COc1ccc(C(=O)Nc2ccc(-c3cn4ccccc4n3)cc2)cc1	31*	8
CC(=O)OC[C@]12[C@H](OC(C)=O)[C@H](OC(C)=O)[C@@H]3[C@@H](OC(C)=O)[C@@]14O[C@@]3(C)COC(=O)c1ncccc1CC[C@H](C)C(=O)O[C@@H]([C@H](O)[C@@H]2OC(=O)c1ccccc1)[C@]4(C)O	2	51*
CC(=O)NCCOc1ccc(C2CCCCC2)cc1	0	1
O=C(NCc1cn2ccsc2n1)c1ccccc1C(F)(F)F	1	1
C=C(C)C(=O)O[C@H]1CC(=C)C2C[C@H](O)[C@](O)(CO)C2[C@H]2OC(=O)C(=C)[C@H]12 (stereo partly drawn)	0	-11
SMILES	A1 inh	BJeLR viab HTS
C/C=C(/C)C(=O)O[C@@H]1c2cc(OC)c(OC)cc2-c2c(ccc(OC)c2OC)C[C@H]2C(=O)OC[C@H]12	0	12
CCCc1c(C(=O)O)c(O)cc2c1C(=O)c1c(O)cccc1C2=O	1	2
Cc1ccc(S(=O)(=O)Nc2cccc3c2O[C@H](CN(C)S(=O)(=O)c2ccc(Cl)cc2)[C@@H](C)CN([C@H](C)CO)C3=O)cc1	·	-3
COc1cc([C@@H]2c3cc4c(cc3[C@@H](O[C@@H]3O[C@@H]5CO[C@@H](C)O[C@H]5[C@H](O)[C@H]3O)[C@H]3COC(=O)[C@H]23)OCO4)cc(OC)c1O	0	15
COc1cc([C@@H]2c3cc4c(cc3[C@@H](OC3OC5COC(C)OC5C(O)C3O)[C@H]3COC(=O)[C@H]23)OCO4)cc(OC)c1O (stereo partly drawn)	1	52*
Cc1ccc(S(=O)(=O)Nc2ccc3c(c2)C(=O)N([C@@H](C)CO)C[C@H](C)[C@@H](CN(C)CC2CCCCC2)O3)cc1	0	0
CC(C)NC(=O)Nc1ccc2c(c1)C(=O)N([C@@H](C)CO)C[C@H](C)[C@@H](CN(C)Cc1ccc(Cl)c(Cl)c1)O2	0	0
C[C@@H]1CN([C@@H](C)CO)C(=O)c2cc(NS(=O)(=O)c3ccc(Cl)cc3)ccc2O[C@@H]1CN(C)S(=O)(=O)c1cccs1	0	-3
CC1(C)CC[C@@]2(C(=O)O[C@@H]3O[C@H](CO)[C@@H](O)[C@H](O)[C@H]3O)C(C1)C1=CCC3[C@@]4(C)CC[C@@H](O[C@@H]5O[C@H](C(=O)O)[C@@H](O[C@@H]6OC[C@@H](O)[C@H](O)[C@H]6O)[C@H](O)[C@H]5O)C(C)(C)C4CC[C@@]3(C)[C@]1(C)C[C@H]2O (stereo partly drawn)	0	0
COc1cc2c(c(OC)c1OC)-c1ccc(OC)c(=O)cc1[C@@H](NC(C)=O)CC2	2	60*
CCCCS(=O)CSc1nc(-c2cccs2)cc(-c2ccccc2)c1C#N (stereo not drawn)	0	-6
CC1CC[C@@]2(OC1)O[C@H]1CC3C4CC=C5C[C@@H](O[C@@H]6O[C@H](CO)[C@@H](O[C@@H]7O[C@@H](C)[C@H](O)[C@@H](O)[C@H]7O)[C@H](O)[C@H]6O[C@@H]6O[C@@H](C)[C@H](O)[C@@H](O)[C@H]6O)CC[C@]5(C)C4CC[C@]3(C)[C@@]1(O)[C@@H]2C (stereo partly drawn)	-3	92*
C=CCn1c(=S)sc2c(Sc3nnc(-c4ccco4)o3)ncnc21	?	63*
COc1cc([C@@H]2c3cc4c(cc3[C@H](O)[C@H]3COC(=O)[C@@H]23)OCO4)cc(OC)c1OC	3	93*
Cc1c(C(=O)NC(C)C)oc2ccc(S(=O)(=O)N3CCCC3)cc12	·	4
CCCN1C/C(=C/c2ccc(OC)cc2)C(=O)/C(=C/c2ccc(OC)cc2)C1	·	70*
C[C@@H]1CN([C@H](C)CO)C(=O)c2cccc(NC(=O)c3nc4ccccc4s3)c2O[C@@H]1CN(C)C(=O)Nc1ccc(F)cc1	·	-5
CC12CC3(C)CC(C)(C1)CC(CN=Cc1ccc(O)cc1)(C2)C3	13*	3
COc1cc([C@@H]2c3cc4c(cc3C(OC3O[C@@H]5COC(C)O[C@H]5[C@H](O)[C@H]3O)C3COC(=O)[C@@H]32)OCO4)cc(OC)c1O (stereo partly drawn)	1	8
c1cc(-c2nc3ccccc3s2)nc(-c2nc3ccccc3s2)c1	0	-2
CC1(C)CC(=O)C=C(Sc2nc3cc(Cl)ccc3s2)C1	0	69*
CN(Cc1ccccc1)C(=O)c1cnn(-c2ccccc2)c1-n1cccc1	0	10
C[C@H]1CN([C@@H](C)CO)C(=O)c2cccc(NC(=O)C3CC3)c2O[C@@H]1CN(C)C(=O)Nc1ccc(C(F)(F)F)cc1	·	-8
CC1OC(OC2C(CO)OC(OC(=O)[C@]34CCC(C)(C)CC3C3=CCC5[C@@]6(C)CC[C@H](OC7OC(C)C(OC8OCC(O)(COC9OCC(O)C(OC%10OCC(OC%11OCC(O)(CO)C%11O)C(O)C%10O)C9O)C8O)C(O)C7O)C(C)(C)C6CC[C@@]5(C)[C@]3(C)CC4)C(O)C2O)C(O)C(O)C1O (stereo partly drawn)	12*	4
O=c1nc2n(-c3ccc(Br)cc3)c3cccc(Cl)c3cc-2c(=O)[nH]1	1	-1
SMILES	A1 inh	BJeLR viab HTS
CC(=O)Nc1ccc(OCC(O)CNC(C)C)cc1 (stereo not drawn)	0	4
O[C@H]1[C@H]2c3cc4c(cc3CN3CCC(=C[C@@H]1O)[C@H]23)OCO4	5	63*
Oc1ccc(/C=N/c2nccs2)cc1	0	-1
C[C@H]1CN([C@@H](C)CO)C(=O)c2cc(NS(=O)(=O)c3ccc(F)cc3)ccc2O[C@H]1CN(C)Cc1ccc(Cl)c(Cl)c1	0	-5
CCCCCC(=O)Cc1cc(O)c(O)c2c1C(=O)Oc1cc(O)c(C(=O)O)c(CCCCC)c1O2	1	99*
CN(C)C(=S)Nc1cc(C(F)(F)F)cc(C(F)(F)F)c1	0	0
